EBNA-1 inhibitor = blocks EBNA-1 binding to DNA | EBNA-1 DNA binding, fluorescence polarization | inhibition, % at 14.8 µM | hit rate 0.34% among 300,000 | AID 1950; in the data active means inhibition above about 28%
dFosB act-1 = activators of mouse delta FosB homodimer | purified delta FosB, TAMRA-CDK5 oligo fluorescence polarization; percent of positive-control signal above neutral wells | activation, % at 25 µM | hit rate 0.99% among 340,000;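 active means mean activation above about 17%, with every replicate also reaching it, limit read from the data, passing the limit was not always enough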
TPT1 inh = blocks Candida albicans tRNA 2'-phosphotransferase; recombinant caTPT1, FP RNA substrate dephosphorylation; inhibition, % at 5 µM; hit rate 0.81% among 300,000; AID 1962;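 active means inhibition above the mean of all tested compounds plus 3 SD, set per screening campaign, cut at about 24% in these data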;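 further: plate controls were DMSO alone for no effect and ferristatin control at 100 nM for full effect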
ZTA DNA inh = counter-screen for EBNA-1 inhibitors: inhibitors of Epstein-Barr virus ZTA; P03206; ZTA-DNA binding, fluorescence polarization; inhibition, % at 11 µM; hit rate 0.15% among 320,000; AID 2234; in the data active means inhibition above about 33%
GRIN3A LBD mod = modulators (binders) of human NR3A ligand-binding domain | hit rate 2.5% among 340,000 | NR3A LBD differential scanning fluorimetry, Tm shift; 0% = protein alone, 100% = glycine-bound protein | Tm shift relative to glycine control, % at 25 µM;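 active means melting temperature shift of at least 10% of the positive control shift, at one fixed dose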
Rpn11 inh = blocks the human proteasome subunit Rpn11. inhibition, % at 20 µM. human 26S proteasome, Ub4-pepOG fluorescence polarization; 20S core pre-blocked with epoxomicin. hit rate 0.59% among 360,000. O00487;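 active means inhibition at 20 µM, scaled to each plate's controls, above about 33%, limit read from the data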
dFosB act-2 = delta FosB (mouse) homodimer activation; AID 588690; 2,400 tested, under 10 active; purified delta FosB, TAMRA-CDK5 oligo fluorescence polarization; normalised: neutral wells 0, positive control 100; activation, % at 24.9 µM; shares compounds with dFosB act-1;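 active means highest replicate activation at or above 34% and every replicate reaching that threshold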;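 further: higher polarization means more probe DNA bound by delta FosB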
Rpn11 confirm = Rpn11 inhibition confirmation, single concentration. shares compounds with Rpn11 inh. purified human 26S proteasome, Ub4-pepOG fluorescence polarization; proteasome pretreated with epoxomicin. inhibition, % at 20 µM. hit rate 29% among 1,900. AID 602318
MMP-2 counter = blocks human MMP-2, flagging nonselective RPN11 hits; shares compounds with Rpn11 inh; recombinant MMP-2, FRET peptide cleavage fluorescence; inhibition, % at 20 µM; hit rate 4% among 1,900;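 further: human MMP-2 activated beforehand with APMA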
Target sequence (P08253 whole entry, looked up): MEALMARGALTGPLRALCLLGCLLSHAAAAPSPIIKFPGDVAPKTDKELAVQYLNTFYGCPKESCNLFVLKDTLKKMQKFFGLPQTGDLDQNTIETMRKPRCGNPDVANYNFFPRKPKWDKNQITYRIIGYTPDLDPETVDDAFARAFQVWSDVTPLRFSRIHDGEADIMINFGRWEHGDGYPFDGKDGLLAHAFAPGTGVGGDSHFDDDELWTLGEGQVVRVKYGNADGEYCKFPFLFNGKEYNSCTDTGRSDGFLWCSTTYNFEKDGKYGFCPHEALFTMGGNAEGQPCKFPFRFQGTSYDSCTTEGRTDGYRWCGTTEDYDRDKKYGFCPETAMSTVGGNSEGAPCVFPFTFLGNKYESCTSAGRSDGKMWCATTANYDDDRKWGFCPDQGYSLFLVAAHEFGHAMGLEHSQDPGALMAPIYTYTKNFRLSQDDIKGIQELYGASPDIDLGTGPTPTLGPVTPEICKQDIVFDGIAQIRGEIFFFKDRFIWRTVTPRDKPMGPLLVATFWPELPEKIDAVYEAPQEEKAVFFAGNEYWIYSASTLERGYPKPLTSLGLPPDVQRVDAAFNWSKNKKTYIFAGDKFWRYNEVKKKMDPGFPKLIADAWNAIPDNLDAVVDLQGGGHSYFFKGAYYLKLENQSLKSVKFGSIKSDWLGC
Thrombin inh = thrombin (bovine) inhibition counter-screen | shares compounds with Rpn11 inh | bovine thrombin cleavage of Ub4-pepOG, fluorescence polarization | inhibition, % at 20 µM | hit rate 13% among 1,900;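 active means mean inhibition at least 40% at 20 µM, or signal 3 deviations below plate average, so some actives read negative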;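 further: plate controls were thrombin with DMSO for no effect and buffer wells lacking thrombin for full effect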
* marks the source's active call; other numbers are inactive results; ? = inconclusive; · = no result shown. Shown are actives, neighbours in structure and some others; about 4.5% of the full set was active somewhere. Unless noted, no stated cut-off is given here; in the data, active means inhibition above about 40%; inactive means the rest.

SMILES | EBNA-1 inhibitor | dFosB act-1 | TPT1 inh | ZTA DNA inh | GRIN3A LBD mod | Rpn11 inh | dFosB act-2 | others
Cc1cc(Br)cc(Br)c1OCC(=O)NNC(=O)CCC(=O)NCc1ccccc1 | · | 25.4* | · | · | 1.1 | 9.4 | 0.9
FC(F)(F)c1ccccc1Cc1c(-c2ccc(Cl)cc2)nc2ccc(Br)cn12 | · | · | · | · | · | 27.3 | ·
NC(=O)CC(NC(=O)c1ccccc1)c1ccc(NCCOc2ccccc2)c([N+](=O)[O-])c1 (stereo unspecified) | 8.0 | 26.3* | -0.9 | 9.8 | -10.9 | 15.8 | 1.7
CCN1/C(=C\C=C2\C(=O)N(c3ccccc3)C(=S)N2C)Sc2ccccc21 | · | 27.8* | · | · | 4.0 | 48.1* | 4.9 | Rpn11 confirm=-1.8;MMP-2 counter=0.0;Thrombin inh=-5.4
COc1ccc(/C=C/C(=O)NC(=S)NNC(=O)[C@H]2C[C@@H]2c2ccccc2)cc1OC | 7.8 | 71.2* | -1.6 | -6.7 | -7.5 | 5.9 | 4.4
COc1ccc2cc(/C=N/NC(=O)c3ccc(CN(c4cccc(Cl)c4Cl)S(C)(=O)=O)cc3)c(Cl)nc2c1 | 6.1 | 46.0* | -2.5 | -10.2 | 3.0 | 20.4 | ?
CC(C)NCCCCOc1ccccc1-c1ccccc1 | -2.5 | · | -0.5 | 13.0 | · | · | ·
O=C(c1ccccc1)N1CCCc2ccccc21 | 12.9 | -7.6 | -1.8 | 17.7 | -1.5 | 0.5 | ·
Nc1cc(=O)[nH]c(SCC(=O)Nc2ccc([N+](=O)[O-])cc2)n1 | 2.0 | -7.9 | -4.2 | -10.4 | -0.9 | -0.9 | ·
CCOc1ccccc1N(C)C(=O)c1ccc2c(=O)n3c(nc2c1)CCCCC3 | -12.6 | -6.3 | 0.0 | -14.6 | -0.7 | -1.0 | ·
Cc1cccc(-n2c(-c3csc(C(C)C)c3)n[nH]c2=S)c1 | 5.0 | -8.9 | 1.8 | -1.3 | -2.2 | -2.5 | ·
Cc1ccc(OC(=O)c2ccc([N+](=O)[O-])cc2Cl)cn1 | -1.9 | -8.6 | -3.4 | -5.6 | 2.3 | -6.8 | ·
O=C(COC(=O)C1CCN(c2ccc(C(F)(F)F)cn2)CC1)Nc1ccc(Cl)cn1 | 8.2 | -6.0 | 1.7 | 3.6 | -0.3 | 4.1 | ·
Clc1cccc(CNc2nc(-c3cccnc3)nc3ccccc23)c1 | · | 54.8* | · | · | 5.8 | 53.9* | 1.6 | Rpn11 confirm=4.2;MMP-2 counter=-60.2;Thrombin inh=-16.8
CCOc1ccc(N/C=C/C(=O)c2ccc(OC)c(OC)c2)cc1 | 4.1 | 2.3 | 0.1 | 19.9 | -6.1 | 3.3 | ·
CCc1cccc(C)c1NC(=O)CC1Oc2ccc(C)cc2NC1=O (stereo unspecified) | 0.3 | -13.0 | 2.8 | 3.1 | 1.2 | -4.7 | ·
COC(=O)c1c(NC(=O)Cn2cnc([N+](=O)[O-])n2)sc2c1CCC(C)C2 (stereo unspecified) | 4.5 | -14.9 | -2.3 | -1.1 | 0.8 | 0.8 | ·
COc1ccc(/C=C2\SC(=O)N(CC(=O)NC3C=CS(=O)(=O)C3)C2=O)cc1 (stereo unspecified) | 6.9 | 41.0* | -2.5 | 9.8 | 1.4 | -3.4 | 4.0
CCc1cc2c(=O)oc(-c3ccc(F)cc3)nc2s1 | 1.4 | 2.2 | -1.7 | -1.9 | 1.6 | 0.7 | ·
O=C(Cn1c2ccccc2c(=O)c2ccccc21)Nc1ccccc1F | 9.1 | 37.5* | -0.4 | 1.1 | -1.8 | 19.2 | -2.4
NC(=O)NCC(c1ccccc1)C1CCCCC1 (stereo unspecified) | 0.8 | 0.9 | -0.9 | -5.2 | -3.2 | -5.5 | ·
Cc1cccc(C2=NN(c3ccccc3)[C@H](CO)[C@H]2c2ccc(F)cc2)c1 | · | -10.9 | · | · | 2.0 | 20.2 | ·
Cc1nc2cc(N3CCCCC3)c(NC(=O)c3ccncc3)cc2c(=O)n1Cc1ccccc1 | · | 24.5* | · | · | 0.8 | 1.8 | 6.1
Cc1ccc2sc(N(CCN(C)C)C(=O)c3ccc4ccccc4c3)nc2c1C | -22.7 | 39.3* | -1.7 | 5.1 | -2.5 | -10.7 | 1.6
NC(=O)Cn1c(=O)n(C2CCCCC2)c(=O)c2c3c(sc21)CCCCC3 | -2.1 | 44.5* | -0.1 | 2.1 | -4.8 | -7.2 | 0.0
SMILES | EBNA-1 inhibitor | dFosB act-1 | TPT1 inh | ZTA DNA inh | GRIN3A LBD mod | Rpn11 inh | dFosB act-2 | others
CN(Cc1cccc(F)c1)C(=O)c1ccc(S(=O)(=O)N2CCOCC2)cc1 | · | 3.2 | · | 13.5 | -0.9 | -6.6 | ·
CCOC(=O)c1ccc(-n2cccc2/C=C2\NC(=O)NC2=O)cc1 | · | 30.1* | · | 17.4 | -1.1 | 45.5* | 6.6 | Rpn11 confirm=3.7;MMP-2 counter=-72.8;Thrombin inh=-14.3
COc1ccc(C(=O)Cn2cnc3ccccc3c2=O)cc1OC | -3.8 | -11.3 | 0.8 | 3.1 | -3.1 | -2.4 | ·
COc1ccccc1NC(=O)Cn1nnc(C(=O)NCc2cccs2)c1N | -9.1 | 22.2* | 0.4 | -26.9 | 0.2 | -3.6 | -6.5
Cc1ccc(-c2nc3ccccc3o2)cc1NC(=O)c1ccc2c(c1)OCO2 | 2.3 | -15.1 | -3.1 | -10.2 | -0.2 | 14.4 | ·
COc1cc(C(=O)NCc2ccc(C)cc2)ccc1OCc1c(C)noc1C | -12.2 | 25.0* | -2.9 | -10.2 | -1.0 | -1.1 | 5.8
CCOc1ccc(NC(=O)C(c2ccccn2)N(C(=O)CCl)c2ccc(F)cc2)cc1 (stereo unspecified) | -3.3 | 0.4 | 0.6 | 3.7 | 7.9 | 7.3 | ·
O=C1CC(=C2c3ccccc3-c3ccccc32)C(=O)N1CCCCN1CCN(c2ccccc2)CC1 | 4.9 | 32.8* | 0.9 | -6.2 | -0.8 | 1.5 | 2.5
CN1/C(=C/C=C(C#N)C#N)C=Cc2ccccc21 | 2.9 | 29.0* | 6.4 | -4.6 | 2.1 | · | 3.1
O=C(Nc1nc(-c2nc3ccccc3s2)cs1)c1ccc(S(=O)(=O)N2CCOCC2)cc1 | 0.2 | 32.5* | 2.1 | 8.5 | -2.9 | 6.7 | 5.1
O=C(NCc1ccccc1)c1cccc(NS(=O)(=O)c2cccc3cccnc23)c1 | 5.3 | -2.6 | -1.0 | 2.7 | -2.2 | -2.5 | ·
COc1cc2[nH]c(=O)c(C(=O)NCCCN3CCOCC3)c(O)c2cc1OC | 0.7 | 33.1* | -2.1 | 4.9 | 1.0 | -8.6 | 1.8
O=S(=O)(c1ccccc1)N1CCn2c(nc3ccccc32)C1 | -3.0 | 1.0 | 1.0 | -7.2 | -5.5 | 1.0 | ·

Compound activity (PubChem)
